Source: PubChem
D1 PAM: human D1 dopamine receptor positive modulation | P21728 | HEK293 TREx D1 cells, calcium flux, dopamine EC20 potentiation | potentiation, % at 10 µM | 360,000 tested, 0.036% active; in the data active = potentiation above about 30%
D3 antag: blocks the human D3 dopamine receptor. D3R cells, DiscoveRx beta-arrestin luminescence, antagonist mode; hits give low values. max response, negative = inhibition, %. P35462. AID 652054. 360,000 tested, 2.5% active; in the data active = max response below about -50%; inconclusive = no clear call, values can overlap the other calls
Target sequence (P35462 whole entry, looked up): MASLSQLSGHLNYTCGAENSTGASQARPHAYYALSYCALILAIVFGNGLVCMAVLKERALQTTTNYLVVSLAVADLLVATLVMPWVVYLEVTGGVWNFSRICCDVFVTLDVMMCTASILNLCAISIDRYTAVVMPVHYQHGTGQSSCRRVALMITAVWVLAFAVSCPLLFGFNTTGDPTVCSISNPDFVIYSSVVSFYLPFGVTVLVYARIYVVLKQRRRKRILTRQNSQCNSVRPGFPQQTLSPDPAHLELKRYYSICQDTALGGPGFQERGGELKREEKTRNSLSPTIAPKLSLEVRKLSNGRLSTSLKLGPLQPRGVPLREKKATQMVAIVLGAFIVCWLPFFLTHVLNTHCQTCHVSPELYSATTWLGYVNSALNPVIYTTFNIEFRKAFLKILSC
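Cells expressing the human receptor were seeded at 1500 cells/well, incubated overnight at 37 degrees C in 5% CO2, then exposed to library compounds with dopamine controls for 90 minutes at 37 degrees C before luminescent detection.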
D3 ag: D3 dopamine receptor (human) agonism. D3R DiscoveRx beta-arrestin cells, luminescence, 90 min. 410,000 tested, 0.58% active. max activation, %; in the data active = max activation above about 30%
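Agonist mode: compounds and dopamine controls were applied to plated cells for 90 min at 37 degrees C after an overnight attachment at 1500 cells/well. Luminescent read-out followed 30 - 60 minutes at room temperature with DiscoveRx detection reagent.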
D1 ag: activates the human D1 dopamine receptor | P21728 | HEK293 T-REx D1 cells, calcium flux, agonist mode | activation, % at 2 µM | 360,000 tested, 1% active | AID 504660; in the data active = activation above about 30%
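Agonism was scored from calcium flux recorded over 180 s (1 read/s) after pintool compound addition, following a 10-cycle baseline. Cells were inducible force-coupled HEK293 TREx D1, plated overnight at 30 C and loaded with no-wash calcium dye.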
D1 antagonist: human D1 dopamine receptor antagonism | HEK293 TREx D1 cells, calcium flux, dopamine EC80; hits give low values | activity change, negative = inhibition, % at 10 µM | AID 504652 | 360,000 tested, 3.2% active | P21728; in the data active = activity change below about -30%
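Inducible Hek293 Trex D1 cells (tetracycline, overnight, 30 C). Calcium dye 30–90 min RT. Antagonist mode: EC80 dopamine added after 180 s compound read.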
Numbers stand for hits; – = inactive; ? = inconclusive; · = no result given. Sampled rows, rich in hits. Any-hit rate of the full collection: about 6%.

SMILES | D1 PAM | D3 antag | D3 ag | D1 ag | D1 antagonist
CN(C)c1ccc(/C=N/NC(=S)NCc2ccccc2)cc1 | – | – | – | – | -83
NC(=O)c1sc2nc(-c3ccccc3)ccc2c1N | – | – | – | – | –
COC(=O)CC1=C(C(=O)OC)C(c2cccs2)C(C#N)=C(N)O1 (centres undefined) | – | -76.9 | – | – | –
CCOc1ccccc1C(=O)NCC(=O)N(C)Cc1ccccc1C | – | – | – | – | -43
COc1ccccc1NS(=O)(=O)c1cc([N+](=O)[O-])ccc1N/N=C/c1c(C)[nH]c2ccccc12 | – | -52 | – | 62 | –
O=C(NC1CC(=O)N(c2ccc(F)cc2)C1)c1cc2ccccc2o1 (centres undefined) | – | · | – | – | ·
COc1ccc2c(c1)c1c(c(=O)n(Cc3ccccc3)c(=O)n1Cc1cc(C)ccc1C)n2C | – | · | – | – | –
N#C/C(=C\c1ccc(Sc2nc3ccccc3[nH]2)o1)c1ccccc1 | – | – | – | – | -34
c1ccc(CNc2ncnc3nc[nH]c23)cc1 | – | – | – | – | –
CC(C)c1ccc(O)c(NC(=O)c2cccnc2)c1 | – | – | – | – | –
COC(=O)C1=C(C(=O)OC)[C@@H]2N(C)c3ccccc3[C@@]23C[C@@H](CO)N(C(=O)c2cccs2)C3=N1 | · | -51 | – | · | ·
CCN(C(=O)c1cc2c(=O)n(CC)c3ccccc3c2s1)c1cccc(C(F)(F)F)c1 | – | · | – | – | –
O=[N+]([O-])c1c(NCCCO)cc(Sc2ccc(Cl)cc2)c2nonc12 | – | -112.5 | – | – | -40.0
CN(C)CCNC(=O)c1ccc(COc2ccc(Cl)cc2Cl)cc1 | – | – | – | 94.6 | -64.4
COc1cc(CN(C(=O)COc2ccccc2)c2ccccn2)cc(OC)c1OC | – | · | – | – | –
CCOc1cc(/C=N/NC(=O)CSc2nncn2C)ccc1OCC(N)=O | – | – | – | – | –
CCCCCN(C(=O)CCC(=O)OCC(=O)N(CC#N)c1ccccc1)c1c(N)n(CCCC)c(=O)[nH]c1=O | – | -54.3 | – | – | –
COc1ccc(N(CC(C)C)S(=O)(=O)c2nnc(NC(=O)c3cccs3)s2)cc1 | – | · | – | – | –
COc1cc(CNCCSc2nnnn2C)ccc1OCc1ccccc1C | – | · | – | – | –
COc1ccc(C(=S)N2CCN(c3cccc(Cl)c3)CC2)c(OC)c1 | – | – | – | – | –
O=C(c1ccco1)N1N=C(c2ccc(Br)cc2)CC1(O)C(F)(F)F (centres undefined) | – | – | – | – | -46
Cc1ccc(C(=O)O)cc1N=Cc1cc(Br)cc(Br)c1O | – | -120 | – | – | –
COc1ccc(Cl)cc1NC(=O)[C@H]1O[C@@H]2OC(C)(C)O[C@@H]2[C@H]2OC(C)(C)O[C@H]21 | – | · | – | – | –
CCN1CCCC1CNS(=O)(=O)c1c(C)cc(C)cc1C (centres undefined) | – | -99.6 | – | – | –
Cc1cccc(C(C)C)c1NC(=O)C1CCCN1S(=O)(=O)c1cccc2nsnc12 (centres undefined) | – | · | – | – | –
SMILES | D1 PAM | D3 antag | D3 ag | D1 ag | D1 antagonist
COc1cccc(NS(=O)(=O)c2ccc(S(=O)(=O)N3CCCC3)cc2)c1 | – | – | – | – | –
COCCn1nnnc1C(c1cc2cccc(C)c2[nH]c1=O)N1CCN(c2ccccc2F)CC1 (centres undefined) | – | -53.5 | – | – | –
O=C(CSC(=S)N1CCOCC1)Nc1nc(-c2ccccc2)c(-c2ccccc2)o1 | – | – | – | – | –
Cc1ccc(C)c(Nc2nc(-c3ccccc3)c3cc(Br)ccc3n2)c1 | – | · | – | – | –
Cc1nc(=O)c(-c2ccccc2)c(C)n1CCO | – | – | – | – | -37
Cc1ccccc1-c1noc(-c2ccccc2OCC(=O)Nc2ccccc2[N+](=O)[O-])n1 | – | · | – | – | -63
COc1ccc(CCC(=O)NCc2ccc3c(c2)CCN3C(=O)c2ccc(C)cc2)cc1 | – | · | – | – | –
N#Cc1ccccc1Cn1c(SCC(=O)NCc2ccccc2)nc2ccccc21 | – | · | – | – | –
Cc1oc(-c2ccccc2)cc1C(=O)NC1CCN(Cc2ccccc2)CC1 | – | -82 | – | – | -85
C/C(=N\NS(=O)(=O)c1ccc([N+](=O)[O-])cc1)c1ccc2c(c1)OCO2 | – | – | – | – | -30.9
CCc1cccc(NC(=O)Cn2cc(C=O)c3ccccc32)c1 | – | – | – | – | -30.1
CCn1c(=N)c(C(=O)NC2CCCCC2)cc2c(=O)n3cc(C)ccc3nc21 | – | · | – | – | -31
CC1CN(C(=O)N2CCC(C(=O)NCCCc3ccccc3)CC2)c2cc(Cl)ccc2O1 (centres undefined) | – | · | – | – | -57
